LEDGF integ inh: blocks HIV-1 LEDGF/p75-dependent DNA integration; TR-FRET IN-LEDGF/p75 DNA integration, Eu/Cy5; inhibition, % at 3.7 µM; hit rate 0.64% among 370,000;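 active = inhibition above the screen-wide mean plus 3 SD, cut at about 13% in these data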;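 note: signal is the Cy5 over europium emission ratio at 671 and 618 nm; 0% = plate median of compound wells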
CASP6 VEID inh: caspase-6 (human) enzyme inhibition. purified caspase-6, Z-VEID-R110 cleavage fluorescence. hit rate 0.53% among 350,000. P55212. inhibition, % at 12.5 µM;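 active = mean inhibition across replicates at least about 35%, with every replicate also reaching that limit, limit read from the data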;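 note: 0% = median of neutral control wells and 100% = no fluorescence left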
UHRF1 binding: blocks human UHRF1 binding to methylated DNA | UHRF1 binding to methylated oligo, TR-FRET | inhibition, % at 4.4 µM | hit rate 0.75% among 370,000; in the data active = inhibition above about 21%;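 note: UHRF1 SRA domain binding a hemimethylated CpG hairpin DNA probe; 0% = median of test compound wells and 100% = reference inhibitor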
MBD2 DNA inh: blocks human MBD2 binding to methylated DNA; Q9UBB5; TR-FRET, MBD2 binding to methylated oligonucleotide; inhibition, % at 4.4 µM; hit rate 0.31% among 370,000; in the data active = inhibition above about 13%
Target sequence (Q9UBB5 whole entry, looked up): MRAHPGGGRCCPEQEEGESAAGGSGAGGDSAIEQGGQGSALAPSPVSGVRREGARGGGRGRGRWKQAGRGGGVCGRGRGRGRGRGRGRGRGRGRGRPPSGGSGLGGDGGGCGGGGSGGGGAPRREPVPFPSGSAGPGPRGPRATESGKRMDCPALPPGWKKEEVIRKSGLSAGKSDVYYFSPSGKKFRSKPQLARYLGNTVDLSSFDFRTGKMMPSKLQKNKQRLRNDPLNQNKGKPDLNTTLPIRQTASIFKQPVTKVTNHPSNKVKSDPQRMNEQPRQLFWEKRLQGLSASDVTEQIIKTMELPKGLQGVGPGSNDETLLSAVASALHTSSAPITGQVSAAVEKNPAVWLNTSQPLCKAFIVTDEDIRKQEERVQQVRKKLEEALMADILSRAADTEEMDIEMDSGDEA
IN multimer up: HIV-1 integrase multimerization activation, counter-screen | AID 1053131 | shares compounds with LEDGF integ inh | TR-FRET HIV-1 integrase multimerization, biochemical | activation, % at 7.7 µM | hit rate 17% among 2,000; in the data active = activation above about 8.9%
TRFRET interf: TR-FRET optical interference, LEDGF/p75 integration counter-screen; shares compounds with LEDGF integ inh; TR-FRET optical interference counterscreen, HIV-1 IN multimerization; inhibition, % at 7.7 µM; 2,000 tested, under 10 active; AID 1053135;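 active = inhibition above the mean over all tested compounds plus 3 SD, which no compound reached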;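 note: 0% = integrase with antibodies and DMSO and 100% = antibodies without integrase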
LEDGF integ conf: LEDGF/p75-dependent HIV-1 integration inhibition, confirmation; inhibition, % at 3.7 µM; hit rate 36% among 2,000; shares compounds with LEDGF integ inh; TR-FRET LEDGF/p75-dependent HIV-1 integration, biochemical; in the data active = inhibition above about 14%
The depositor's hits bear a star; nt = no result shown; ! = not active in a repeat. An excerpt weighted towards active compounds, which were near 1.4% of everything screened.

SMILES	LEDGF integ inh	CASP6 VEID inh	UHRF1 binding	MBD2 DNA inh	IN multimer up	TRFRET interf	LEDGF integ conf
CCCC(=O)N1CCCC1(C)C(=O)Nc1cc(C)ccc1C (configuration not stated)	85*	2	3	0	0	1	-14
N#Cc1ccsc1NC(=O)COc1ccc(-c2nnco2)cc1	-2	nt	-1	-3	nt	nt	nt
CCCCn1c(NC(=O)c2ccc(Br)o2)c(S(=O)(=O)c2ccccc2)c2nc3ccccc3nc21	17*	nt	8	3	0	-2	21*
O=C(NCc1ccco1)c1c2c(nc3ccccc13)CCC2	28*	nt	18	8	4	-18	24*
O=C(CSc1nnc(COc2ccccc2)n1Cc1ccco1)NCc1ccco1	28*	nt	11	1	5	-23	19*
CC(C)CC(C(=O)Nc1oc(-c2ccco2)c(-c2ccco2)c1C#N)N1C(=O)c2ccccc2C1=O (configuration not stated)	17*	nt	-1	4	2	-9	9
O=C1/C(=C\c2ccc(O)c(O)c2)C(c2ccccc2)=NN1c1ccccc1	19*	-2	16	-2	24*	-118	29*
COc1ccc(NC(=S)N(CCCN2CCCCC2)Cc2cccs2)cc1	87*	nt	-4	0	0	-2	-6
CN(C)C(=O)c1ccc(-c2ccc(C3[C@@H]4CN(C(=O)C5CCOCC5)C[C@H]3N4)cc2)cc1 (some centres not stated)	nt	-1	nt	nt	nt	nt	nt
COc1ccc(S(=O)(=O)Nc2ccc(F)c(F)c2)cc1Cl	35*	nt	-2	0	2	-6	-6
CCNS(=O)(=O)c1ccc(NC(=O)Nc2cc(C)ccc2OC)cc1	-1	1	-1	-1	nt	nt	nt
CCCNC1=C(N(C(C)=O)c2cccc(F)c2)C(=O)c2ccccc2C1=O	17*	80*	1	-12	-3	9	14*
CC(C)(C)OC(=O)N1CCC[C@H]1C(=O)NCC1CCC(C(=O)O)CC1 (some centres not stated)	-1	nt	1	3	nt	nt	nt
Cc1c2ccccc2nc2c(F)c(NC(C)C)c(F)c(F)c12	13*	nt	-6	-6	1	-5	4
CCOC(=O)C1=C(O)/C(=C/c2ccc(OCC(=O)O)c(OCC)c2)SC1=Nc1ccccc1	-3	2	-2	1	nt	nt	nt
O=C(N1CCCCCC1)N1CCN(C(=O)N2CCOCC2)CC1	31*	nt	5	5	0	1	0
Cc1ccc2c(c1C)-c1c(ccc(C)c1C)C(=O)C2=O	14*	8	-2	-6	4	-13	69*
CC1(C)Oc2cc(N)c([N+](=O)[O-])cc2O1	45*	nt	23*	-9	0	-1	-6
CCOC(=O)c1c(NC(=O)/C=C\C(=O)O)sc(C)c1-c1ccccc1	0	0	-1	5	nt	nt	nt
COc1ccc(NC(=O)CCCN2C(=O)/C(=C\c3ccco3)SC2=S)cc1	2	nt	-4	-1	nt	nt	nt
Cc1ccc(C(=O)N2CCN(c3ccc(NC(=O)CSc4ccc(Cl)cc4)cc3)CC2)cc1	-2	nt	3	4	nt	nt	nt
CCOc1ccc(C(=O)NC(=S)N(Cc2ccccc2)Cc2ccccc2)cc1	10	-1	-3	-3	nt	nt	nt
CN(C)c1ccc(-c2[nH][nH]c(=O)c2NC(=O)c2ccc3ccccc3n2)cc1	31*	9	17	8	6	-23	19*
CCCN(CCC)C(=S)NC(=O)c1ccc(-c2ccccc2)cc1	26*	nt	0	2	1	-7	35*
O=C(CN1CCN(c2ccc(Cl)cc2)CC1)Nc1cccc(F)c1	32*	nt	-1	-3	0	-1	-4
SMILES	LEDGF integ inh	CASP6 VEID inh	UHRF1 binding	MBD2 DNA inh	IN multimer up	TRFRET interf	LEDGF integ conf
Cc1ccc(C)c(Nc2ccc(C(=O)NCCc3ccccc3)cn2)c1	37*	1	-1	-3	1	-5	9
Cc1cc(-c2ccc(Cl)cc2)c2cnn(C(C)C)c2n1	6	1	3	-2	nt	nt	nt
Cc1ccc(O)c(-c2[nH]ncc2C(=O)c2ccc(Br)cc2)c1	14*	-3	2	8	-1	4	-5
COc1cccc(C(=O)N/N=C(/CCC(=O)O)c2ccccc2)c1	0	-3	-1	-6	nt	nt	nt
Cc1ccccc1N1CCN(C(=O)[C@@H]2CCCN2C2=NS(=O)(=O)c3ccccc32)CC1	1	-22	7	0	nt	nt	nt
COc1ccccc1Nc1ccc2nonc2c1[N+](=O)[O-]	-2	-3	-2	0	nt	nt	nt
CCOc1ccc(C(=O)C[n+]2ccccc2C)cc1	14*	nt	2	-3	0	1	-3
COCc1cc(N2CCN(C(=O)OC(C)(C)C)C[C@@H]2C)ccc1N1CC[C@H](O)C1	17*	8	-5	-7	4	-18	2
CC(C)NC(=O)N[C@@H]1CC[C@H](CCN)O[C@H]1CO	nt	3	nt	nt	nt	nt	nt
COc1ccc(/C=C(\C#N)c2nc3ccccc3[nH]2)cc1O	-3	5	-3	-4	nt	nt	nt
CC(C)c1ccccc1NC(=O)CN1C(=O)c2ccccc2C1=O	73*	-1	1	-5	-2	9	2
CC(=O)c1ccc(NC(=O)COC(=O)c2ccccc2Sc2ccccc2C#N)cc1	-3	-1	-2	-3	nt	nt	nt
COc1ccc(NC(=S)Nc2ccc3nsnc3c2)cc1	52*	nt	14	-2	16*	-56	74*
CC(=C/c1ccco1)/C=N/NC(=O)Cc1cccn1C	21*	20	5	2	-1	5	10
CC(=O)c1ccc(-c2cnc3c(NC=O)cc(-c4cnn(C)c4)cn23)cc1	24*	11	-10	-11	-1	7	4
C[C@H]1CN([C@@H](C)CO)C(=O)Cc2cc(NC(=O)C3CCCCC3)ccc2O[C@H]1CN(C)Cc1ccccc1	nt	0	nt	nt	nt	nt	nt
COCC(=O)N(C)C[C@H]1Oc2ncc(C#Cc3ccc(OC)cc3)cc2C(=O)N([C@H](C)CO)C[C@@H]1C	nt	1	nt	nt	nt	nt	nt

Screens from PubChem BioAssay.
